# TbREL1 inh – TbREL1 inhibition, primary screen. P86926. TbREL1 RNA ligation, FRET fluorescence. inhibition, % at 9.66 µM. actives 0.49% (n = 89,000). AID 1117264;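 active = inhibition above the mean inhibition across all screened compounds plus 3 SD, cut at about 11% in these data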;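 also: 0% = plate median of test wells and 100% = NSC42067 control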
# Target sequence (P86926 whole entry, looked up): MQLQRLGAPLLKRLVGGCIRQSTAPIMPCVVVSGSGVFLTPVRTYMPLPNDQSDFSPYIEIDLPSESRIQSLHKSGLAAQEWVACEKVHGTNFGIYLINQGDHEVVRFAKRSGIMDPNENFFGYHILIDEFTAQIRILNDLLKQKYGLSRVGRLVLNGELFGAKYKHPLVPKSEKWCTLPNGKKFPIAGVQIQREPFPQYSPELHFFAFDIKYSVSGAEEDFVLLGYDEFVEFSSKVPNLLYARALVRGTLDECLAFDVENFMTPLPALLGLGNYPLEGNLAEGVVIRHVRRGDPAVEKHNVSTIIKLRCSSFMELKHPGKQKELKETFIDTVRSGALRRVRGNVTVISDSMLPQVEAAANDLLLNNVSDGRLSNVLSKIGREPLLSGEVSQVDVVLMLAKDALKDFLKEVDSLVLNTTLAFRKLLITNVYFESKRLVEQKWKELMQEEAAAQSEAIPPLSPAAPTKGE
# TbREL1 confirm – TbREL1 inhibition, confirmation; shares compounds with TbREL1 inh; TbREL1 RNA ligation, FRET fluorescence; actives 37% (n = 390); AID 1117282; inhibition, % at 9.66 µM;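 active = mean inhibition across replicates above a set limit taken from the earlier primary screen, cut at about 11% in these data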;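 also: 0% = REL1 with substrate and DMSO and 100% = REL1 plus control inhibitor NSC42067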
# An asterisk follows results filed as active. The sample as a whole holds a higher share of hits than the screen did.
SMILES,TbREL1 inh,others
CC(c1ccccc1)[n+]1ccccc1 (stereo not drawn),-0.5,
Cc1cc(O)c2c(c1)C(=O)[C@@]13C(=C2O)C(=O)[C@H]2C(O)[C@@H]1[C@H]1C(O)[C@@H]3C(=O)C3=C(O)c4c(O)cc(C)cc4C(=O)[C@@]312 (stereo partly drawn),32.3*,TbREL1 confirm=62.9*
CC1CCCN(C(=O)c2ccc(N3CC4CC(C3)c3cccc(=O)n3C4)c([N+](=O)[O-])c2)C1 (stereo not drawn),-0.5,
C[C@@H]1COc2cc(N3CCN(C)CC3)ccc2S(=O)(=O)N1,-1.8,
c1ccc2c(CNC3CCCCCC3)c[nH]c2c1,3.4,
N/C(=N\N=C/c1ccc(-c2ccc(O)c(C(=O)O)c2)o1)N[N+](=O)[O-],48.6*,TbREL1 confirm=16.9*
CN1C[C@H]2CON(C)[C@H]2C[C@H]1c1cccc(Br)c1,-0.7,
COc1ccc(/C=N/N=C(/N)N[N+](=O)[O-])c(OC)c1,1.2,
CN1CCN(c2ccc(NC(=O)C(C)(C)C)cc2)CC1,-1.3,
COC(=O)C1=C(c2ccc(F)cc2OCc2ccccc2)C[C@@H]2CC[C@H]1N2C(=O)NCc1ccc(C(F)(F)F)cc1,2.4,
O=c1[nH]c2ccccc2n1C1CCN(C(c2cccs2)c2nnnn2-c2ccc3c(c2)OCCO3)CC1 (stereo not drawn),0.0,
CC(C)(C)C(=O)N1Cc2cc(-c3cccc(F)c3)ccc2-n2nncc2C1,-1.8,
CC(=NCc1ccco1)c1c(O)n(-c2ccccc2)c(=O)[nH]c1=O,0.2,
O=P(O)(Oc1ccccc1)OC(c1ccccc1)C(F)(F)C(F)(F)F (stereo not drawn),0.6,
Clc1cccc(N2Cc3cc(N4CCOCC4)ccc3-n3nncc3C2)c1,-1.3,
CC1(C)CC(=O)C2=C(C1)NC(=O)C21C(C(=O)OC(C)(C)C)=C(N)Oc2ccc(Br)cc21 (stereo not drawn),-2.9,
Cc1cc(N2CCNC[C@H]2C)ccc1N1CCN[C@@H](C)C1,-0.6,
CCc1c(C)nc(N)nc1N1N=C1SCC(N)=O,-0.1,
CN1CCN(c2ccc(N)cc2)CC1,16.8*,TbREL1 confirm=11.0
Cc1cccn2c(NCC3CCCO3)c(C(C)C)nc12 (stereo not drawn),-0.8,
O=c1[nH]c2ccccc2n1C1CCN(C(c2ccccc2OC(F)(F)F)c2nnnn2-c2ccc3c(c2)OCCO3)CC1 (stereo not drawn),1.8,
CC(c1ccccc1)n1cc(C(=O)NC2CCCC2)nn1 (stereo not drawn),-1.6,
COc1ccc(CN2CCN(c3ccccc3)CC2)c(C)c1C,2.6,
CCC(C)OC(=O)c1c(N)n(Cc2cccs2)c2nc3ccccc3nc12 (stereo not drawn),6.8,
CCOC(=O)[C@]12Cc3cc(OC)ccc3[C@H]1N(C(C)C)C(=O)c1cc(OC)ccc12,2.0,
CCC(C)NC(=O)c1c(N)n(CCCOC)c2nc3ccccc3nc12 (stereo not drawn),44.5*,TbREL1 confirm=35.9*
COc1ccc(-c2ccc3c(c2)CN(c2cccc(Cl)c2)Cc2cnnn2-3)cc1,15.4*,TbREL1 confirm=5.3
O=C(Nc1cccc(Cl)c1)OCC#CCN1CCCC1,-1.7,
Cc1ccc2c(c1)CC1(CN2C)C(=O)NC(=O)N(c2ccc(C)c(C)c2)C1=O (stereo not drawn),-2.4,
CCC(C)NC(=O)c1c(N)n(CC2CCCO2)c2nc3ccccc3nc12 (stereo not drawn),37.3*,TbREL1 confirm=28.9*

# Screening results deposited in PubChem by The Scripps Research Institute Molecular Screening Center.
